SMILES strings stand for the structures. Results filed as inconclusive are left out. The source made the active and inactive calls. Calls come from the whole dose curve; as a rule, active = well fitted cell-killing curve with a large enough effect in the repeat runs; inconclusive = weak or mixed curves; inactive = no such curve, though single readings can be large or run the other way.

This test is described as follows: qHTS assay to identify small molecule antagonists of the peroxisome proliferator-activated receptor delta (PPARd) signaling pathway - cell viability counter screen (AID 743213). Note: nearly all actives have a fitted effect of over 50% in size. Conditions: PPARd-bla HEK293H viability, CellTiter-Glo luminescence, 17 h; series mostly up to 62 µM. From the text:
U.S. Tox21 Program National Center for Advancing Translational Sciences [NCATS] NIH Chemical Genomics Center [NCGC] U.S. Environmental Protection Agency [EPA] National Institutes of Environmental Health Sciences [NIEHS] National Toxicology Program [NTP] U.S. Food and Drug Administration [FDA] Tox21 Assay Overview: The peroxisome proliferator-activated receptors (PPARs) are lipid-activated transcription factors of the nuclear receptor superfamily with three distinct subtypes namely PPAR alpha, PPAR delta (PPARd) and PPAR gamma. All these subtypes heterodimerizes with Retinoid X receptor (RXR) and have different physiological functions. […] To identify the compounds that inhibit PPAR-delta signaling, GeneBLAzer PPAR delta UAS-bla HEK293H cell line (Invitrogen, Carlsbad, CA, USA) containing a beta-lactamase reporter gene under the control of an Upstream Activator Sequence (UAS) was used to screen the Tox21 compound library. The cytotoxicity of the Tox21 compound library against the PPARd-bla cell line was tested in parallel by measuring the cell viability using CellTiter-Glo assay (Promega, Madison, WI) in the same wells.
Tox21 Assay Protocol Summary: PPARd-bla cells were dispensed at 3000 cells/5uL/well in 1536-well black wall/clear bottom plates using a Multidrop Combi (Thermo Fisher Scientific, Waltham, MA) dispenser. After the assay plates were incubated at 37 C and 5% CO2 for 5 h, 23 nL of compounds dissolved in DMSO, positive controls or DMSO only was transferred to the assay plate by a Pintool station (Kalypsys, San Diego, CA), followed by addition of 1ul L165041 (300 nM, final concentration in the wells). The assay plates were incubated at 37 C for 17 h, and then 1 uL of LiveBLAzerTM B/G FRET substrate was added using a Bioraptr Flying Reagent Dispenser (FRD) workstation (Beckman Coulter, Indianapolis, IN, USA). The assay plates were incubated at room temperature for 2 h and fluorescence intensity was measured by an Envision plate reader (PerkinElmer, Shelton, CT). For cell viability readout that measures cytotoxicity, 3 ul/well of CellTiter-Glo reagent was added into the assay plates using a Bioraptr FRD. After 30 min incubation at room temperature, the luminescence intensity in the plates was measured using a ViewLux plate reader (PerkinElmer).
For orientation: In qHTS, concentration-response curves come from the screen itself.
For `CCOC(=O)c1ccccc1`, the compound was called inactive.

In the case of `O=S(=O)(O)c1cccc2ccccc12`, the call was inactive.

With `CCOC(=O)CCC(=O)OCC`, the outcome was inactive.

Consider `O=S(=O)(O)c1cccc2c(S(=O)(=O)O)cccc12`, for which the call was inactive.

Turning to `CCC1C(=O)OCC1Cc1cncn1C` (stereo not given), the compound was called inactive.

For `CO[C@@]1(NC(=O)CSC[C@@H](N)C(=O)O)C(=O)N2C(C(=O)O)=C(CSc3nnnn3C)CS[C@@H]21`, the compound was called inactive.

Take `CCCCN1C=CN(C)C1`: the call was inactive.

Regarding `Nc1c2c(nc3c1CCC3)CCCC2`, the result was inactive.

Regarding `CCCC(C)C(=O)OCC` (stereo not given), the result was inactive.

Consider `O=C(O)c1cc(C(=O)O)cc(C(=O)O)c1`, for which the call was inactive.

For the compound `CCC(C)(CCCC(C)C)OC(C)=O` (stereo not given), the compound was classed as inactive.

Regarding `CCN1CCOCC1`, the compound was classed as inactive.

Regarding `C=CCCCCCCCCC(=O)OCC`, the compound was classed as inactive.

For the compound `CN1[C@@H]2CC[C@H]1CC(OC(=O)C(O)c1ccccc1)C2` (stereo not given in full), the compound was classed as inactive.

In the case of `O=Cc1cccc(Br)c1`, the result was inactive.

In the case of `CCN[C@H]1C[C@H](C)S(=O)(=O)c2sc(S(N)(=O)=O)cc21`, the result was inactive.

Consider `NC(=O)Cc1cccc2ccccc12`, for which the compound was classed as inactive.

Turning to `CC(=O)NC(=O)c1ccccc1O`, the compound was classed as inactive.

Take `CCCCCCCCCCCCSC`: the compound was called inactive.

For the compound `CC(C)(C)OC(=O)c1cccc(N)c1`, the compound was classed as inactive.

As for `CCCCCCCCCC[N+](C)(C)[O-]`, the compound was classed as inactive.

In the case of `NC(=O)NC1N=C([O][Al])NC1=O` (stereo not given), the compound was classed as inactive.

For the compound `CN1C(C)(C)CC(O)CC1(C)C`, the result was inactive.

`Cc1ccc(-c2ncc(Cl)cc2-c2ccc(S(C)(=O)=O)cc2)cn1`: the call was inactive.

For the compound `COc1ccc2cc1Oc1cc3c(cc1OC)CC[N+](C)(C)[C@H]3Cc1ccc(cc1)Oc1c(OC)c(OC)cc3c1[C@@H](C2)[N+](C)(C)CC3`, the result was inactive.

Regarding `CC1=NN(c2cccc(S(=O)(=O)O)c2)C(=O)C1`, the call was inactive.

As for `CCCc1nn(C)c2c(=O)[nH]c(-c3cc(S(=O)(=O)N4CCN(C)CC4)ccc3OCC)nc12`, the outcome was inactive.

Consider `CC(C#N)(CCC(=O)O)N=NC(C)(C#N)CCC(=O)O` (stereo not given), for which the call was inactive.

Take `CC1=C(C/C=C(\C)CCC[C@H](C)CCC[C@H](C)CCCC(C)C)C(=O)c2ccccc2C1=O`: the outcome was inactive.

`C=CC(C)(CCC=C(C)C)OC(=O)CC` (stereo not given): the call was inactive.

Consider `NCCCC(N)(C(=O)O)C(F)F` (stereo not given), for which the compound was classed as inactive.

For `Cc1nc(C2CCCCC2)c(-c2ccc(S(N)(=O)=O)c(F)c2)o1`, the result was inactive.

For `Cc1cccc(C)c1NC(=O)CC12CCCN1CCC2`, the compound was called inactive.

`CCCCOCCOC(=O)CCCCCCCCC(=O)OCCOCCCC`: the result was inactive.

For `CC(C)(N)C#N`, the compound was called inactive.

In the case of `O=C(O)CCSCCC(=O)O`, the outcome was inactive.

With `CCCCCCCC1CCCC1=O` (stereo not given), the compound was called inactive.

Take `COc1cc(C(=O)NCc2ccc(OCCN(C)C)cc2)cc(OC)c1OC`: the outcome was inactive.

For the compound `CCCCCC(=O)OCCc1ccccc1`, the compound was classed as inactive.

For the compound `CC[N+](CC)(CC(=O)Nc1c(C)cccc1C)Cc1ccccc1` (tested in a mixture with another compound), the call was inactive.

(Values after PubChem BioAssay (Tox21).)
